DT40 TDP1 no CPT – qHTS for Inhibitors of human tyrosyl-DNA phosphodiesterase 1 (TDP1): qHTS in cells in absence of CPT; DT40 Tdp1-/- hTDP1 cells, no CPT, ATP luminescence, 48 h; Potency, µM (series often up to 46.2 µM), for inactives: at the highest dose activity change, negative = growth inhibition, most hits filed as inhibitors; 420,000 tested, 15% active; further: potency means the concentration at half of the fitted maximal effect; on the % scale 0 is the no-effect control and ±100 the full control effect; nearly all actives have a fitted effect of over 55% in size
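Growth kinetics read by CellTiter-Glo luminescence after ≥48 hr at 37 °C. Cells: DT40 Tdp1-/- stably carrying human TDP1, 400 per well, compound exposure in the absence of CPT (DMSO vehicle).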
DT40 TDP1 CPT – growth inhibition of DT40 Tdp1-/-;hTDP1 cells with camptothecin (screen for TDP1 inhibitors); chicken DT40 Tdp1-/-;hTDP1 cells + 20 nM CPT, ATP luminescence, 48 h; Potency, µM (series often up to 46.2 µM), for inactives: at the highest dose activity change, negative = growth inhibition, actives largely listed as inhibitors; 420,000 tested, 12% active; AID 686979; further: potency means the concentration at half of the fitted maximal effect; on the % scale 0 is the no-effect control and ±100 the full control effect; nearly all actives have a fitted effect of over 55% in size
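Cell growth measured by CellTiter-Glo luminescence after a minimum 48 h, 37 C compound exposure with 20 nM CPT in Tdp1-knockout DT40 cells stably expressing hTDP1, seeded 400/well; qHTS titration format.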
IL-1B inflam inh – inhibitors of inflammasome signaling (IL-1 beta secretion) | THP-1 LPS/ATP IL-1B secretion, AlphaLISA, 16 h; stronger effect = lower value | AID 743279 | 360,000 tested, 4.7% active | activity change, % at 57.5 µM; in the data active means activity change below about -50%; inconclusive means mostly about -30% to -49%; further: on the % scale 0 is the no-effect control and ±100 the full control effect
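THP-1 cells pretreated 1 hr with compounds (up to 57.5 uM final), then stimulated with LPS (250 ng/mL final) plus ATP (1.25 mM final); secreted IL-1B measured by AlphaLISA after 16 hr, decreased signal indicating inhibition.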
ClpP mod – qHTS Assay for Activators of ClpP; purified B. subtilis ClpP, FRET peptide cleavage, 20 min; ATP-dependent Clp protease proteolytic subunit (Bacillus subtilis (strain 168)), P80244; Potency, µM (series often up to 57.5 µM), for the others: top-dose activity change, negative = active; 340,000 tested, 1.9% active; active means well fitted falling curve with a large enough effect; inconclusive means small, poorly fitted or top-dose-only effect; inactive means no such curve, though single readings can be large or run the other way; further: potency means the concentration at half of the fitted maximal effect; the source files actives as falling curves though it sought activators and does not explain the sign; nearly all actives have a fitted effect of over 65% in size
Target sequence (P80244 whole entry, looked up): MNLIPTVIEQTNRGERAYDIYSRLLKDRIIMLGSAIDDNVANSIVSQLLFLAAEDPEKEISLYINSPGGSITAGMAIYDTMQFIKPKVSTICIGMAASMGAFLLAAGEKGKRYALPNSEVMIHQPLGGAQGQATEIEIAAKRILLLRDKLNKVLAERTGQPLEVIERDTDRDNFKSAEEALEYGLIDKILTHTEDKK
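Buffer: 100 mM Tris/HCl pH8, 100 mM KCl, 0.05% low protease BSA, 2.5% glycerol, 0.01% Tween-20. ClpP 10 microg/mL final; 20 min RT; delta FRET normalized to ADEP and DMSO controls.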
DRD3 antagonist – antagonists of human D3 dopamine receptor | D3R cells, DiscoveRx beta-arrestin luminescence, antagonist mode; stronger effect = lower value | max response, negative = inhibition, % | 360,000 tested, 2.5% active | AID 652054; in the data active means max response below about -50%; inconclusive means no clear call, values can overlap the other calls; further: on the % scale 0 is the no-effect control and ±100 the full control effect
Target sequence (P35462 whole entry, looked up): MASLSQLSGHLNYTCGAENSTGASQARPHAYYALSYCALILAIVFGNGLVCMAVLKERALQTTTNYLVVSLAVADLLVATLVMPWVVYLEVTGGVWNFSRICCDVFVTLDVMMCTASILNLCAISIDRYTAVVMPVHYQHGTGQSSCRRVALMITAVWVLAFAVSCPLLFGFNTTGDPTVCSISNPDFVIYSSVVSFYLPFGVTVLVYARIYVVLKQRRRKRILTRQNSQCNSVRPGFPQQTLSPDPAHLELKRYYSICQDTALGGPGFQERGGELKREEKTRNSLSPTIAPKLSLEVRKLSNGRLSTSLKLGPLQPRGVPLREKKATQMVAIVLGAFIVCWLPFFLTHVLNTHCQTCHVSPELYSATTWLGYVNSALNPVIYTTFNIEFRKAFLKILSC
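Cells expressing the human receptor were seeded at 1500 cells/well, incubated overnight at 37 degrees C in 5% CO2, then exposed to library compounds with dopamine controls for 90 minutes at 37 degrees C before luminescent detection.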
D3 ag – D3 dopamine receptor (human) agonism | 410,000 tested, 0.58% active | D3R DiscoveRx beta-arrestin cells, luminescence, 90 min | max activation, % | P35462 | AID 652048; in the data active means max activation above about 30%; further: 0% is about no effect
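Cells at 1500/well, incubated overnight, then treated with pinned compounds (dopamine as control) for 90 min at 37 degrees C. DiscoveRx reagent added for 30 - 60 minutes at room temperature; luminescence read.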
Numbers without * were called inactive; ? = inconclusive; · = no result given; [ ] = remark or other dose. Hits are enriched below; roughly 21% of the tested compounds scored in any of these assays. Unless noted, the call rests on the fitted dose curve; in most records, active means well fitted inhibition curve with a large enough effect; inconclusive means small, poorly fitted or top-dose-only effect; inactive means flat fitted curve, though single readings scatter.

SMILES	DT40 TDP1 no CPT	DT40 TDP1 CPT	IL-1B inflam inh	ClpP mod	DRD3 antagonist	D3 ag
COc1ccc(C2/C=C\CN(S(=O)(=O)/C=C/c3ccccc3)[C@H](Cc3ccccc3)C(=O)N2Cc2ccc(F)cc2)cc1 (some centres not stated)	?	?	-8	0%	-25	-18
COC(=O)c1ccccc1NC(=O)Cn1c(=O)cc(C)c2c(C)nn(C)c21	?	-27%	·	0%	·	-8
N#Cc1ccccc1Oc1ccccc1C=O	16µM*	?	25	0%	-3	-2
Cc1cc(C)nc(SCc2ccc(C(=O)N/N=C/c3ccccn3)cc2)n1	21µM*	?	121	-24%	-6	3
Cc1ccc2c(c1)CN(C(=O)CC(c1ccccc1)c1ccco1)CC(C)O2 (configuration not stated)	?	0%[9.04 µM]	·	·	·	·
COc1ccc(Cc2noc(CN3CCC(c4ccncc4)CC3)n2)cc1OC	23µM*	21µM*	43	0%	0	4
CC(=O)Nc1ccc(NC(=O)c2cccc(S(=O)(=O)N(C)C3CCCCC3)c2)cc1	?	?	56	2%	-6	0
CNC(=O)COC(=O)c1cccnc1SC	-12%	1%	-22	-4%	17	-5
CCCCCCCCCCCC[n+]1ccc(C)c2ccccc21	2µM*	2µM*	·	-18%	·	·
CCOC(=O)N1CCN(C2=C(NS(=O)(=O)c3ccc(C)cc3)C(=O)c3ccccc3C2=O)CC1	?	8.2µM*	11	15%	?	-5
Oc1ccc(Br)cc1-c1cc(-c2ccc(Cl)cc2)n[nH]1	?	21µM*	-14	-1%	-4	5
Cc1nnc(SCCN2CCOCC2)c2nn(-c3ccccc3F)c(C)c12	-27%	-9%	-10	14µM*	-11	-4
COc1cc(OC)cc(C(=O)N[C@H](C(=O)Nc2nnc(C3CC3)s2)C(C)C)c1	4%	-10%	-1	-2%	-23	-16
CCN(c1ccccc1)S(=O)(=O)c1ccc(NC(=O)c2cc(=O)c3ccc(C)c(C)c3o2)cc1	12µM*	10µM*	·	-2%	·	-12
Cc1ccc(NS(=O)(=O)c2cc(NC(=O)c3cc4c(s3)CCCC4)ccc2C)c(C)c1	?	?	-14	?	1	-2
COc1ccc(C2C(=O)c3ccccc3C2=O)cc1OC	-9%	?	5	·	2	-1
COC(=O)c1c(Oc2ccc(C(C)=O)cc2)nnc(-c2ccccc2)c1-c1ccccc1	?	18µM*	·	-7%	·	2
CCc1nc2ccc(C(=O)NCc3ccccc3OC)cn2c1N(CC)Cc1cccc(Br)c1	?	26µM*	-21	?	?	-18
CN1C(=O)/C(=C/c2ccccc2Cl)Sc2ccc(C(=O)NCc3cccnc3)cc21	?	?	-69*	·	10	4
CCN(CC)C(=O)C1=C(C)N(CCCOC)C(=O)C(CC(=O)NC2CC2)C1 (configuration not stated)	0%	-4%	8	0%	-116*	-17
CCCCN(C)CCNC(=O)c1ccc(Cn2c(=S)[nH]c3ccc(Br)cc3c2=O)cc1	?	26µM*	0	·	?	-16
O=C1CC(/C=C/c2ccc(Cl)cc2)=Nc2ccccc2N1	15µM*	?	-94*	0%	?	-9
Cc1cc(C(=O)CSc2nnc(-c3cccc(F)c3)n2N)c(C)n1Cc1ccc2c(c1)OCO2	23µM*	15µM*	?	0%	21	-6
CCN1CCCC1CNC(=O)c1cc2c(OC)c(OC)c(OC)cc2[nH]1 (configuration not stated)	8%	3%	7	1%	-61*	-44
O=C(NCCN1C(=O)S/C(=C\c2ccccc2F)C1=O)C1CCN(S(=O)(=O)c2cccs2)CC1	?	?	?	?	22	5
SMILES	DT40 TDP1 no CPT	DT40 TDP1 CPT	IL-1B inflam inh	ClpP mod	DRD3 antagonist	D3 ag
O=C(Nn1c(Cc2ccccc2)nc2ccccc2c1=O)c1c(O)c2cccc3c2n(c1=O)CCC3	?	?	6	-5%	-8	6
CCOC(=O)CN(C(=O)COc1ccc2c(C)cc(=O)oc2c1)c1ccc(OCC)cc1	-13%	-4%	-4	·	4	5
O=C(CSc1nc2ccccc2c(=O)n1CC1CCCCC1)N1CCOCC1	?	?	-24	-2%	-1	-13
CCN(CC)CCOc1c(C)cccc1Cl	10%	0%	13	·	5	-3
CN(C)Cc1c(O)ccc2occ(C(=O)c3ccc(F)cc3)c12	-30%	?	-54*	·	-8	4
C/C(=N\NC(=O)c1cccc(Br)c1)c1cccnc1	2%	-11%	-1	-1%	-9	0
COc1cccc(NC(=O)C2CC(=O)N=C(N)S2)c1 (configuration not stated)	-1%	-30%	9	0%	-11	1
COc1cccc(N2CCN(c3ncnc4c3c(-c3ccccc3)cn4-c3ccc(C)cc3)CC2)c1	-1%	3%	·	-6%	·	4
Cc1ccc2nc3c(cc(C(=O)NCCc4ccccc4)c(=N)n3CCN3CCOCC3)c(=O)n2c1	26µM*	?	2	·	?	-11
CCN(CCCNC(=O)CCn1c(=O)[nH]c2ccccc2c1=O)c1cccc(C)c1	-19%	-28%	-14	-2%	12	-5
O=C1CC(C(F)(F)C(F)(F)C(F)(F)F)=Nc2ccccc2N1	-20%	-2%	-22	1%	22	8
CCOC(=O)c1c(NC(=O)CSc2nnc(-c3cccnc3)o2)sc(C(C)=O)c1C	21µM*	?	12	1%	-15	2
Cc1ccc(C(O)(CNCc2ccccc2)c2ccccc2)cc1 (configuration not stated)	?	?	?	1%	?	-16
O=C(COC(=O)c1ccccc1C(=O)c1ccccc1)NCc1ccc(F)cc1	?	?	-77*	0%	-8	-3
COc1cc(C)ccc1OCCSc1nc2ccc(NC(C)=O)cc2s1	21µM*	?	·	-7%	·	6
CCOC(=O)c1c(C)[nH]c(CCC(=O)NCc2ccc(F)cc2)c1C	?	-26%	·	-1%	·	2
COC(=O)C1=CN(c2ccc(OC)cc2OC)C(N)=C(C#N)C1c1ccccc1F (configuration not stated)	0.58µM*	0.82µM*	64	4%	-2	-2
Cc1ccccc1-c1nc(CN2CCC(C(=O)NCCCN3CCOCC3)CC2)c(C)o1	-6%	-28%	-4	-1%	-9	-22
O=C(NCCCN1CCOCC1)c1cc(-c2ccc(Br)cc2)on1	-28%	?	-62*	1%	-12	4
CC(C)NC(=O)c1sc2ncccc2c1-n1cccc1	2.6µM*	?	·	-1%	·	8

Screening results deposited in PubChem BioAssay by National Center for Advancing Translational Sciences (NCATS).
